This note sets out measurements from PubChem BioAssay (EPA / NIEHS).

Structures are written as SMILES. Activity calls are given as the source filed them. How the source made its calls: active means hit-call score of the fitted dose curve at least 0.9, where 1 is the maximum; inactive means score below 0.9.

Conditions in all cases: mRNA level, 48 h; actives raise or lower the signal
Read-out in test [1]: Pro-epidermal growth factor (Homo sapiens) (UniProt P01133)
As to the kind of experiment: LTEA_HepaRG_EGF: Life Technologies and Expression Analysis (LTEA) Assay for Epidermal growth factor (EGF) using HepaRG (AID 2283489). The method, boiled down:
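qRT-PCR readout of EGF transcript after 48 h chemical exposure of HepaRG cells; eight concentrations from 100 uM down in half-log steps, duplicate wells, 0.5% DMSO vehicle. Bidirectional curve fitting against DMSO baseline.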

Read-out in test [2]: Early growth response protein 1 (EGR1) transcription factor, EGR1 (gene 1958)
Briefly: LTEA_HepaRG_EGR1: Life Technologies and Expression Analysis (LTEA) Assay for Early growth response protein 1 (EGR1) transcription factor using HepaRG (AID 2283490). The essentials: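 Read-out is EGR1 mRNA level by qRT-PCR, normalized to three housekeeping genes and analysed for gain or loss of signal against 0.5% DMSO. Source cells: human HepaRG, treated 48 h at up to 100 uM in half-log dilutions.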

Read-out in test [3]: Ezrin (EZR), EZR (gene 7430)
Briefly: LTEA_HepaRG_EZR: Life Technologies and Expression Analysis (LTEA) Assay for Ezrin (EZR) using HepaRG (AID 2283491). The essentials: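 Gain or loss of EZR mRNA is scored relative to 0.5% DMSO in human HepaRG cultures treated 48 h with test chemicals in duplicate, eight half-log concentrations from 100 uM.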

Read-out in test [4]: Cytochrome P450 3A7 (Homo sapiens) (UniProt P24462)
As to the kind of experiment: LTEA_HepaRG_CYP3A7: Life Technologies and Expression Analysis (LTEA) Assay for CYP3A7 using HepaRG (AID 2283492). The essentials: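 CYP3A7 transcript levels were read by TaqMan qRT-PCR on Fluidigm arrays after 48 h chemical exposure of human HepaRG cells, with housekeeping-gene normalisation. Eight half-log concentrations up to 100 uM in 0.5% DMSO were tested in duplicate.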

Read-out in test [5]: CYP3A5 (gene 1577)
Briefly: LTEA_HepaRG_CYP3A5: Life Technologies and Expression Analysis (LTEA) Assay for CYP3A5 using HepaRG (AID 2283493). The essentials:
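HepaRG cells, plated 48 h then in serum-free induction medium, dosed in duplicate for 48 h with eight half-log concentrations up to 100 uM in 0.5% DMSO. Gene mRNA by Fluidigm TaqMan qRT-PCR, normalized to ACTB, GAPDH, POLR2A.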

Read-out in test [6]: Fatty Acid-Binding Protein 1 (FABP1), FABP1 (gene 2168)
Briefly: LTEA_HepaRG_FABP1: Life Technologies and Expression Analysis (LTEA) Assay for Fatty Acid-Binding Protein 1 (FABP1) using HepaRG (AID 2283494). The method, boiled down: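 HepaRG, 48 h post-plating switched to serum-free induction medium, then dosed 48 h (duplicate, 8 pts, ≤100 uM, 0.5% DMSO). RNA → Fluidigm TaqMan qRT-PCR, FABP1 normed to ACTB/GAPDH/POLR2A. Bidirectional curve fit vs DMSO.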

Read-out in test [7]: Cytochrome P450 4A22 (Homo sapiens) (UniProt Q5TCH4)
Briefly: LTEA_HepaRG_CYP4A22: Life Technologies and Expression Analysis (LTEA) Assay for Cytochrome P450 4A22 (CYP4A22) using HepaRG (AID 2283495). The essentials: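 HepaRG, 48 h post-plating -> serum-free induction medium; dosed 48 h, duplicate, 8 conc. (100 uM top, half-log), 0.5% DMSO. Readout: CYP4A22 mRNA by qRT-PCR, ACTB/GAPDH/POLR2A normalization; gain/loss fit relative to DMSO.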

Read-out in test [8]: Cytochrome P450 7A1 (Homo sapiens) (UniProt P22680)
Briefly: LTEA_HepaRG_CYP7A1: Life Technologies and Expression Analysis (LTEA) Assay for Cytochrome P450 7A1 (CYP7A1) using HepaRG (AID 2283496). The essentials:
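HepaRG cells plated 48 h, then switched to serum-free induction medium and exposed in duplicate for 48 h to 8-point half-log series from 100 uM in 0.5% DMSO. CYP7A1 mRNA by qRT-PCR (TaqMan), normalized to ACTB/GAPDH/POLR2A; bidirectional fit versus DMSO.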

Read-out in test [9]: Glutathione S-Transferase (GSTA2), GSTA2 (gene 2939)
As to the kind of experiment: LTEA_HepaRG_GSTA2: Life Technologies and Expression Analysis (LTEA) Assay for Glutathione S-Transferase (GSTA2) using HepaRG (AID 2283497). The method, boiled down:
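HepaRG, 48 h dosing, 8-pt half-log CRC from 100 uM, 0.5% DMSO vehicle, n=2; RNA → Fluidigm TaqMan qRT-PCR; GSTA2 vs ACTB/GAPDH/POLR2A; gain/loss fit vs DMSO.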

Read-out in test [10]: Glutamate-cysteine ligase catalytic (GCLC), GCLC (gene 2729)
As to the kind of experiment: LTEA_HepaRG_GCLC: Life Technologies and Expression Analysis (LTEA) Assay for Glutamate-cysteine ligase catalytic (GCLC) using HepaRG (AID 2283498). The method, boiled down:
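Read-out is GCLC transcript level by Fluidigm-based TaqMan qRT-PCR, normalized to three housekeeping genes and fitted in both directions relative to 0.5% DMSO. Human HepaRG cells received chemicals for 48 h, up to 100 uM.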

Cytochrome P450 3A7 (Homo sapiens), sequence (P24462 whole entry, looked up): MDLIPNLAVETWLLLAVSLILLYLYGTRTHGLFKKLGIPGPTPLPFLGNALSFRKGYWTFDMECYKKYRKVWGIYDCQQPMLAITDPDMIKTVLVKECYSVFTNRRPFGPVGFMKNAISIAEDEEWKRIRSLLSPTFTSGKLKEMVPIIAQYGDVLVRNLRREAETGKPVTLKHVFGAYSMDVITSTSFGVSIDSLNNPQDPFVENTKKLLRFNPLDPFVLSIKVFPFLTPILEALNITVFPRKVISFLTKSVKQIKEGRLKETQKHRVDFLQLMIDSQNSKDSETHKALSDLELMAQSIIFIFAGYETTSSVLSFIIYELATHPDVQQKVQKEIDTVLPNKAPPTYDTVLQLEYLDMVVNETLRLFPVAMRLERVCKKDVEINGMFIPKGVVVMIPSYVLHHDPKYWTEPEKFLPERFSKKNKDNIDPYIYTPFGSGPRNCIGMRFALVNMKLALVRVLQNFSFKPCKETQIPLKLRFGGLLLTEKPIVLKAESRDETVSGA

On to `ClC(Cl)c1ccccc1`, for which the compound was classed as inactive in [1], in [2], in test [3], in [4], in [5] and in test [6]. In addition, the result in test [7], in test [8], in [9] and in test [10] was inactive.

Turning to `CCN(CC)c1ccccc1`, the compound was classed as inactive in test [1], in test [2], in [3], in test [4], in test [5] and in test [6]. Moreover, the compound was classed as inactive in test [7], in test [8], in test [9] and in test [10].

`CCC(C)(C)c1ccc(O)cc1`: the compound was classed as inactive in test [1], in [2], in [3], in test [4], in test [5] and in test [6]. For the same compound, the compound was classed as inactive in [7], in test [8], in test [9] and in [10].

Turning to `Cc1ccc(N)cc1N`, the call in test [1], in test [2], in test [3], in test [4], in [5] and in test [6] was inactive. Besides, the call in test [7], in [9] and in test [10] was inactive. Also, the AC50 in test [8] is 18 µM (active).

On to `CCC1(c2ccccc2)C(=O)N=C(O)NC1=O` (stereo not given), for which the result in [1], in [2], in test [3], in test [5], in test [6] and in test [7] was inactive. The outcome in [8], in [9] and in [10] was inactive. Further, the AC50 in test [4] is 41.3 µM (active).

Consider `CN(C)C(=O)Cl`, for which the result in [1], in [2], in [3], in test [4], in [5] and in test [6] was inactive. In addition, the call in test [7], in test [8], in test [9] and in test [10] was inactive.

`CCOP(=S)(OCC)SCSCC`: the result in test [1], in [2], in test [3], in [4], in [5] and in test [6] was inactive. In addition, the call in test [7], in test [8], in [9] and in [10] was inactive.

Regarding `[N-]=[N+]=[N-]`, the outcome in test [1], in test [2], in [4], in test [5], in test [8] and in test [10] was inactive. The AC50 is 50 µM (active) in test [3], 77.6 µM (active) in [6], 50 µM (active) in [7] and 79.3 µM (active) in [9].

Take `CC(Cc1ccc(OCC(=O)O)cc1)NCC(O)c1csc(C(F)(F)F)n1` (stereo not given): the compound was called inactive in [1], in test [2], in test [3], in test [4], in test [5] and in [6]. Further, the result in test [7], in test [8], in test [9] and in test [10] was inactive.

With `Nc1ccc(Cl)cc1`, the call in [1], in test [2], in [3], in [4], in test [5] and in [6] was inactive. In addition, the result in [7], in [8], in [9] and in test [10] was inactive.

`c1ccc(OP(Oc2ccccc2)Oc2ccccc2)cc1`: the outcome in test [1], in test [2], in test [3], in test [4], in test [5] and in test [6] was inactive. Besides, the call in [7], in [8], in test [9] and in [10] was inactive.

`CCCCCCCc1ccc(O)cc1`: the compound was called inactive in test [1], in [2], in test [3], in [4], in [5] and in [6]. The outcome in [7], in test [8], in [9] and in test [10] was inactive.

In the case of `CCNc1nc(Cl)nc(NC(C)(C)C)n1`, the outcome in [1], in test [2], in test [3], in test [4], in test [5] and in [8] was inactive. Besides, the compound was called inactive in test [9] and in [10]. Besides, the AC50 in [6] was 28.7 µM (active); in test [7] it was 11 µM (active).

For `c1nc[nH]n1`, the compound was called inactive in [1], in test [3], in test [4], in test [5], in test [6] and in test [7]. Besides, the call in test [8], in test [9] and in test [10] was inactive. For the same compound, in test [2], the AC50 was 0.109 µM (active).

Consider `Nc1cc2c3c(c1)C(c1ccccc1)=N[C@@H](NC(=O)c1cccnc1)C(=O)N3CC2`, for which the compound was classed as inactive in test [1], in test [2], in test [3], in test [5], in test [8] and in test [9]. The compound was classed as inactive in test [10]. In addition, the AC50 was 5.11 µM (active) in test [4], 50 µM (active) in test [6] and 10.9 µM (active) in test [7].

For `c1cc2c3c(cccc3c1)CC2`, the result in test [1], in test [2], in test [3], in test [4], in test [5] and in [6] was inactive. For the same compound, the outcome in test [7], in test [8], in test [9] and in [10] was inactive.

`CCCCN(CCCC)SN(C)C(=O)Oc1cccc2c1OC(C)(C)C2`: the compound was classed as inactive in [1], in [2], in test [3], in test [5], in test [6] and in test [7]. The compound was classed as inactive in test [9] and in test [10]. In addition, the AC50 was 4.49 µM (active) in test [4] and 50 µM (active) in test [8].

Turning to `CCCN(CCC)c1c([N+](=O)[O-])cc(C(C)C)cc1[N+](=O)[O-]`, the results for the half-maximal activity concentration (AC50) in [1], in test [6] and in [8] were 29 µM (active), 9.92 µM (active) and 50 µM (active), respectively. Moreover, the compound was called inactive in [2], in test [3], in [4], in test [5], in [7] and in [9]. Moreover, the outcome in test [10] was inactive.

Consider `c1ccc2c(c1)Nc1ccccc1S2`, for which the outcome in [1], in [2], in test [3], in test [4], in test [5] and in test [7] was inactive. For the same compound, the result in [9] and in test [10] was inactive. Moreover, the values for the AC50 in test [6] and in test [8] were 50 µM (active) and 20.2 µM (active), respectively.

With `O=C(O)C1C(C(=O)O)C2(Cl)C(Cl)=C(Cl)C1(Cl)C2(Cl)Cl` (stereo not given), the compound was called inactive in test [1], in test [2], in test [3], in test [4], in test [5] and in test [6]. Further, the call in test [7], in test [8] and in test [9] was inactive. Further, the AC50 in test [10] was 50 µM (active).

For the compound `CCCCN(CCCC)N=O`, the result in [1], in [2], in test [3], in test [4], in test [5] and in test [6] was inactive. Besides, the call in test [7], in [8], in [9] and in test [10] was inactive.

What is called AC50 is the concentration giving half of the maximal activity seen.
